Assay results as given in PubChem BioAssay (EPA / NIEHS).
Where “and” joins values, the source holds several entries; their conditions need not be identical. Equal values may be shown once. Records with an inconclusive call do not appear. Some structures have more than one record in an assay (separate samples or runs), and their calls can disagree. Calls of active or inactive are those of the source. Rule for the calls, unless noted: active = hit-call score of the fitted dose curve at least 0.9, where 1 is the maximum; inactive = score below 0.9.

Columns and labels:
[1] = target: Glucocorticoid receptor (Homo sapiens) (UniProt P04150); test: ATG_GR_TRANS: Attagene TRANS-FACTORIAL HepG2 Assay for human Glucocorticoid Receptor (GR) (AID 2282978; active = hit-call score of the fitted dose curve at least 0.9, where 1 is the maximum;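 note: activators score as hits since higher reporter transcript over DMSO is fitted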); settings: HepG2 Attagene TRANS GR reporter, mRNA transcription
Summary of the method: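 HepG2 cells transiently transfected with multiplexed reporter units in which chimeric NR-GAL4 proteins drive GAL4-UAS reporters; 24 h compound exposure. Reporter mRNA measured by RT-PCR, 6-FAM labelling, HpaI digestion and capillary electrophoresis; gain-of-signal fitted versus DMSO.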

[2] = target: Bile acid receptor (Homo sapiens) (UniProt Q96RI1); test: ATG_FXR_TRANS: Attagene TRANS-FACTORIAL HepG2 Assay for Farnesoid X Receptor (FXR) (AID 2282979; active = hit-call score of the fitted dose curve at least 0.9, where 1 is the maximum;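 note: hits raise reporter mRNA above DMSO so AC50 marks FXR activation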); settings: HepG2 Attagene TRANS FXR-GAL4 reporter transcription
Chain of Bile acid receptor (Homo sapiens) (Q96RI1 whole entry, looked up, the tested form may be a part): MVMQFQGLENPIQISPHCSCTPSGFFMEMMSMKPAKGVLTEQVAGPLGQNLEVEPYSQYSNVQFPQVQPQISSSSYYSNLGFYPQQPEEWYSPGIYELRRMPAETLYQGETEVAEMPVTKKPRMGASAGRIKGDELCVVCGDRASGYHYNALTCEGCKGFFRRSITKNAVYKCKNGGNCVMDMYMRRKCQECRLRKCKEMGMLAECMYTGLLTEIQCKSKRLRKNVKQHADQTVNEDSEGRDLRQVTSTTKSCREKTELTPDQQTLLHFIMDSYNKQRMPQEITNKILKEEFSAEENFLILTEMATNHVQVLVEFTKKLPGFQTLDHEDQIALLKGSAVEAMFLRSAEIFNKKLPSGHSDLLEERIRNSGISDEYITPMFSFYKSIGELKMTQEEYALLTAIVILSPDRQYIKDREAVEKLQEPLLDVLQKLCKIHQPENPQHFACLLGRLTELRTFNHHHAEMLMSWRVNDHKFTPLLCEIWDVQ
Summary of the method: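 Reporter transcripts from transfected HepG2 cells were measured 24 h after dosing, using RT-PCR with capillary electrophoresis of 6-FAM-labelled fragments. The read-out reflects activity of exogenous FXR-Gal4 chimera on GAL4-UAS units, with induction relative to DMSO.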

[3] = target: Hepatocyte nuclear factor 4-alpha (Homo sapiens) (UniProt P41235); test: ATG_HNF4a_TRANS: Attagene TRANS-FACTORIAL HepG2 Assay for human Hepatocyte Nuclear Factor 4 alpha (HNF4a) (AID 2282982; active = hit-call score of the fitted dose curve at least 0.9, where 1 is the maximum); settings: HepG2 HNF4a transactivation reporter, mRNA readout
Chain of Hepatocyte nuclear factor 4-alpha (Homo sapiens) (P41235 whole entry, looked up): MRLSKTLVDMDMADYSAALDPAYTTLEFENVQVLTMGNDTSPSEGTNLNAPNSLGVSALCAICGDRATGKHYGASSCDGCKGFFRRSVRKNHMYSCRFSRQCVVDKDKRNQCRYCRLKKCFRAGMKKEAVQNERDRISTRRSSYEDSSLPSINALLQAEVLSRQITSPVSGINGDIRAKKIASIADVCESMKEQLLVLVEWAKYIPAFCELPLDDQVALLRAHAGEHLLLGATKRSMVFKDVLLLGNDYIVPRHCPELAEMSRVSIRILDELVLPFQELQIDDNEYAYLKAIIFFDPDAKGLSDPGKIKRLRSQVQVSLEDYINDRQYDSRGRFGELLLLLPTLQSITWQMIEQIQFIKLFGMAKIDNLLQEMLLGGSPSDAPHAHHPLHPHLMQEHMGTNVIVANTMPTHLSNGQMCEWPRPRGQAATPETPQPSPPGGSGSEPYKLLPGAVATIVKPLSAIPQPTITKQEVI
Summary of the method: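 Multiplexed reporter assay: transfected HepG2, 24 h exposure, total RNA → oligo(dT) RT → PCR → 6-FAM extension → HpaI digest → CE fluorescence. DMSO = negative control.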

[4] = ATG_M_06_TRANS: Attagene TRANS-FACTORIAL HepG2 Assay for M06 Transcription Factor (Internal Marker) (AID 2282983; active = hit-call score of the fitted dose curve at least 0.9, where 1 is the maximum;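 note: reporter transcript level by RT-PCR then capillary electrophoresis fluorescence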); settings: HepG2 Attagene TRANS M06 internal marker reporter
Summary of the method: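 Background-control reporter readout: after 24 h chemical exposure of transiently transfected HepG2 (GAL4-UAS reporter units), mRNA quantified by RT-PCR with fluorescent labeling and capillary electrophoresis. Gain-of-signal fitting against DMSO baseline.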

[5] = target: Transcriptional activator Myb (Homo sapiens) (UniProt P10242); test: ATG_Myb_CIS: Attagene CIS-FACTORIAL HepG2 Assay for human Myeloblastosis (Myb) Proto-Oncogene Transcription Factor (AID 2282986); settings: HepG2 Attagene CIS-FACTORIAL Myb reporter transcription; actives raise or lower the signal
Chain of Transcriptional activator Myb (Homo sapiens) (P10242 whole entry, looked up): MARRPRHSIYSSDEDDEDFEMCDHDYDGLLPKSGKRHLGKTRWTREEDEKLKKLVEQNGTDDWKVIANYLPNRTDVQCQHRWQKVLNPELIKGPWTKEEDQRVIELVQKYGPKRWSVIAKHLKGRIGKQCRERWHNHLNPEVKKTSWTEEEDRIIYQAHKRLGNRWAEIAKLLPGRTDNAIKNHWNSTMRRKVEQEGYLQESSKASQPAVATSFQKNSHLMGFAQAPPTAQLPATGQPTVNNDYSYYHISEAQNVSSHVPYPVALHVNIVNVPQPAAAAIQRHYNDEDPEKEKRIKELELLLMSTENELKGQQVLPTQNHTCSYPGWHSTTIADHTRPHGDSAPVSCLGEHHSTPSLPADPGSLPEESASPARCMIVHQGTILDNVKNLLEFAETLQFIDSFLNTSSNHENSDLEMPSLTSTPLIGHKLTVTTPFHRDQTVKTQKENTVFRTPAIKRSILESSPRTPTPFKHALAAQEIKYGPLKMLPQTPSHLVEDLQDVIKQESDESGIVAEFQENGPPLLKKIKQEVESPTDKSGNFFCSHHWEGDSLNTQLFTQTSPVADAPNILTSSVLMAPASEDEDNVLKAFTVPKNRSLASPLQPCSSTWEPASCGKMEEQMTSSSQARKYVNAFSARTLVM
Summary of the method: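 HepG2 cells were transiently transfected with cis-regulated multiple reporter transcription units reflecting endogenous Myb activity, then exposed to compound for 24 hours. Reporter mRNA was measured by RT-PCR with capillary electrophoresis; bidirectional fitting versus DMSO baseline.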

[6] = target: Nuclear respiratory factor 1 (Homo sapiens) (UniProt Q16656); test: ATG_NRF1_CIS: Attagene CIS-FACTORIAL HepG2 Assay for human Nuclear Respiratory Factor 1 (NRF1) Orphan Gene (AID 2282987); settings: HepG2 NRF1 cis-element reporter, Attagene multiplex; actives raise or lower the signal
Chain of Nuclear respiratory factor 1 (Homo sapiens) (Q16656 whole entry, looked up): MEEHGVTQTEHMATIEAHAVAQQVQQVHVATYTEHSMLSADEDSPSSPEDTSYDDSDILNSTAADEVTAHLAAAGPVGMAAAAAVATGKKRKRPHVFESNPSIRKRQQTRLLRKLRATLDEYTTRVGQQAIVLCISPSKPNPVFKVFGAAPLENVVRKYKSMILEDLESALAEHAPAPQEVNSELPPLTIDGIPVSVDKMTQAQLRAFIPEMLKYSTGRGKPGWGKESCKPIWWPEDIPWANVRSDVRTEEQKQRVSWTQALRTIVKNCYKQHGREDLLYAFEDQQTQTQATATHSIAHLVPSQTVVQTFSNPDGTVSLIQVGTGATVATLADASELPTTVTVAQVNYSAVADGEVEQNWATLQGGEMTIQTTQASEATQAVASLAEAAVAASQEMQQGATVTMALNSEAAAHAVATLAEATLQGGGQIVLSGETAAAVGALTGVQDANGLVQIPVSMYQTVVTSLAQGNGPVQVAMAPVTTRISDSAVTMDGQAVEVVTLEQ
Summary of the method: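 HepG2 cells transiently transfected with multiple reporter transcription units under cis-regulatory promoter control, so endogenous transcription-factor activity is read. After 24 h compound exposure, reporter mRNA quantified by RT-PCR, fluorescent labelling, HpaI digestion and capillary electrophoresis; bidirectional fitting versus DMSO.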

[7] = ATG_NFI_CIS: Attagene CIS-FACTORIAL HepG2 Assay for human Nuclear Factor I (NFI) (AID 2282989); settings: HepG2 cis-regulatory reporter, NFI response element transcription; actives raise or lower the signal
Summary of the method: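 Multiplexed cis-reporter system in human HepG2 cells reports native TF activity as reporter mRNA induction 24 h post-dose. Fragments labelled with 6-FAM, HpaI-digested and resolved by capillary electrophoresis; activity fitted both directions versus DMSO.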

[8] = target: Myc proto-oncogene protein (Homo sapiens) (UniProt P01106); test: ATG_Myc_CIS: Attagene CIS-FACTORIAL HepG2 Assay for human Myelocytomatosis (Myc) Proto-Oncogene Transcription Factor (AID 2282990); settings: HepG2, Attagene cis-reporter transcription factor activity; actives raise or lower the signal
Chain of Myc proto-oncogene protein (Homo sapiens) (P01106 whole entry, looked up, the tested form may be a part): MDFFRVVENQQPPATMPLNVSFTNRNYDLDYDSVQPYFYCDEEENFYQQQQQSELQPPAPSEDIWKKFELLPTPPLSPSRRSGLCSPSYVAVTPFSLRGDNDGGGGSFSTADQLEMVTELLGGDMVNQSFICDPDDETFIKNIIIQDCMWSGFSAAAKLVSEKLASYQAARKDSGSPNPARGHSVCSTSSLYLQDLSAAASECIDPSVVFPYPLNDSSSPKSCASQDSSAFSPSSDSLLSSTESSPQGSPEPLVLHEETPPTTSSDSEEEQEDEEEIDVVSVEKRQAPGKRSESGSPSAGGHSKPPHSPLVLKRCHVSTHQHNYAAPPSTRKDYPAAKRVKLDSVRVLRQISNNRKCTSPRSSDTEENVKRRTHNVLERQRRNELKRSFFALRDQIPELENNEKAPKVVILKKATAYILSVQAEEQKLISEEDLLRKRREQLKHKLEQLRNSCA
Summary of the method: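 After 24 h chemical treatment of HepG2 cells carrying multiplexed cis-regulated reporter constructs, reporter transcripts quantified by RT-PCR and capillary electrophoresis of fluorescent fragments. Gain or loss fitted against DMSO baseline.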

[9] = ATG_NF_kB_CIS: Attagene CIS-FACTORIAL HepG2 Assay for human Nuclear Factor Kappa B (NF-kB) (AID 2282991); settings: HepG2 Attagene cis-factorial NF-kB reporter mRNA; actives raise or lower the signal
Summary of the method: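 HepG2 cells transiently transfected with multiplexed cis-element reporter units measuring endogenous transcription factor activity; reporter mRNA read 24 h after dosing by RT-PCR, fluorescent labelling, HpaI digestion and capillary electrophoresis. Bidirectional fit against DMSO baseline.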

[10] = ATG_Oct_MLP_CIS: Attagene CIS-FACTORIAL HepG2 Assay for human Octamer-Binding Transcription Factor (Oct) (AID 2282993); settings: HepG2 Attagene cis-factorial Oct reporter, mRNA; actives raise or lower the signal
Summary of the method: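 After 24 h compound exposure, transfected HepG2 cells were lysed for total RNA; reporter-specific cDNA was PCR-amplified, fluorescently labelled and sized by capillary electrophoresis. Bidirectional curve fitting used DMSO as baseline.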

[11] = target: Cellular tumor antigen p53 (Homo sapiens) (UniProt P04637); test: ATG_p53_CIS: Attagene CIS-FACTORIAL HepG2 Assay for human p53 Transcription Factor (AID 2282994); settings: HepG2 p53 cis-element reporter, Attagene mRNA; actives raise or lower the signal
Chain of Cellular tumor antigen p53 (Homo sapiens) (P04637 whole entry, looked up, the tested form may be a part): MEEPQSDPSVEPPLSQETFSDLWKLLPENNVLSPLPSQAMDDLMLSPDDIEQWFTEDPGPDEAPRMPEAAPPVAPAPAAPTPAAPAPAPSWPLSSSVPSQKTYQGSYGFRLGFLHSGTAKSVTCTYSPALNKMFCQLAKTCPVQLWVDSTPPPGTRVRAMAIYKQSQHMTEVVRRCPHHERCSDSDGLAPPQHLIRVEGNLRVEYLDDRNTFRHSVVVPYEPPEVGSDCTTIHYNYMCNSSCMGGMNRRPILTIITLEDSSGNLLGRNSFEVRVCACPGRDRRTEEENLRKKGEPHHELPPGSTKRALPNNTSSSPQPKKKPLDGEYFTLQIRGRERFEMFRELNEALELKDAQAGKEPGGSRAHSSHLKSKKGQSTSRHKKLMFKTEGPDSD
Summary of the method: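 Steps: transfect HepG2 with multiplexed cis reporter constructs; dose chemicals 24 h; extract RNA, reverse-transcribe, PCR-amplify reporter sequences; FAM-label, HpaI-digest, resolve fragments by CE. Activity fitted both directions relative to DMSO.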

[12] = BSK_3C_TissueFactor: BioMAP Diversity Plus: 3C Assay for Tissue Factor Biomarker Activity (AID 2282997); settings: BioMAP 3C HUVEC, tissue factor biomarker readout; actives raise or lower the signal
Summary of the method: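 Tissue factor on primary human umbilical vein endothelium was read by ELISA 24 h after dosing, gain or loss relative to DMSO. Cytotoxicity ran alongside via SRB (0.1%, TCA-fixed, 560 nm).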

[13] = BSK_3C_uPAR: BioMAP Diversity Plus: 3C Assay for Urokinase-type plasminogen activator receptor (uPAR) Biomarker Activity (AID 2282998); settings: BioMAP 3C HUVEC, uPAR biomarker ELISA; actives raise or lower the signal
Summary of the method: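 Values derive from bidirectional curve fitting relative to DMSO, which served as baseline of activity. uPAR was measured by ELISA in human umbilical vein endothelial primary cultures 24 h after compound addition.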

[14] = BSK_3C_VCAM1: BioMAP Diversity Plus: 3C Assay for Vascular cell adhesion molecule 1 (VCAM1) Biomarker Activity (AID 2282999); settings: BioMAP 3C HUVEC, VCAM1 ELISA, cytokine-stimulated; actives raise or lower the signal
Summary of the method: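 Activity fitted in both directions relative to DMSO, with ELISA measurement of the surface marker on primary HUVEC (3C) at 24 h post-treatment; parallel SRB staining (0.1% SRB, TCA-fixed, 560 nm) flagged overt cytotoxicity.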

[15] = target: Estrogen-related receptor gamma (Homo sapiens) (UniProt P62508); test: ATG_ERRg_TRANS: Attagene TRANS-FACTORIAL HepG2 Assay for human Estrogen-Related Receptor gamma (ERRg) (AID 2282977; active = hit-call score of the fitted dose curve at least 0.9, where 1 is the maximum;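 note: hits increase reporter signal over DMSO so potencies reflect activators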); settings: HepG2 Attagene TRANS reporter, ERRg transactivation
Chain of Estrogen-related receptor gamma (Homo sapiens) (P62508 whole entry, looked up, the tested form may be a part): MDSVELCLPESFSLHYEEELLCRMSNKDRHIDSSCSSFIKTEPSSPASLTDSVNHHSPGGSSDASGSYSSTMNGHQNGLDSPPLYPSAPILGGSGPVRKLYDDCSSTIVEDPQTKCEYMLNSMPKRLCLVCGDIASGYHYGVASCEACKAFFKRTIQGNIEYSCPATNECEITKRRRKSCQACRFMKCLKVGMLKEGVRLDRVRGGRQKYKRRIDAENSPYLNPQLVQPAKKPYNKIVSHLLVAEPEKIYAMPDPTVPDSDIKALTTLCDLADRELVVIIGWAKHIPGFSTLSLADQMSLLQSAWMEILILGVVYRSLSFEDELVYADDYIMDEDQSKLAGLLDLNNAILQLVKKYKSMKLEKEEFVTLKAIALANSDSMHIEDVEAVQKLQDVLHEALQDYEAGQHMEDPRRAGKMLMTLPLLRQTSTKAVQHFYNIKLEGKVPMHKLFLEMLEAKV
Summary of the method: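 Exogenous NR-Gal4 chimera activity was assessed in HepG2 cells bearing transfected GAL4-UAS reporters. After 24 h dosing, total RNA underwent RT-PCR, fluorescent primer extension and HpaI digestion before capillary electrophoresis, with gain of signal scored against DMSO.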

[16] = target: Oxysterols receptor LXR-alpha (Homo sapiens) (UniProt Q13133); test: ATG_LXRa_TRANS: Attagene TRANS-FACTORIAL HepG2 Assay for human Liver X Receptor alpha (LXRa) (AID 2282980; active = hit-call score of the fitted dose curve at least 0.9, where 1 is the maximum); settings: HepG2 Attagene TRANS reporter, LXRa transactivation
Chain of Oxysterols receptor LXR-alpha (Homo sapiens) (Q13133 whole entry, looked up, the tested form may be a part): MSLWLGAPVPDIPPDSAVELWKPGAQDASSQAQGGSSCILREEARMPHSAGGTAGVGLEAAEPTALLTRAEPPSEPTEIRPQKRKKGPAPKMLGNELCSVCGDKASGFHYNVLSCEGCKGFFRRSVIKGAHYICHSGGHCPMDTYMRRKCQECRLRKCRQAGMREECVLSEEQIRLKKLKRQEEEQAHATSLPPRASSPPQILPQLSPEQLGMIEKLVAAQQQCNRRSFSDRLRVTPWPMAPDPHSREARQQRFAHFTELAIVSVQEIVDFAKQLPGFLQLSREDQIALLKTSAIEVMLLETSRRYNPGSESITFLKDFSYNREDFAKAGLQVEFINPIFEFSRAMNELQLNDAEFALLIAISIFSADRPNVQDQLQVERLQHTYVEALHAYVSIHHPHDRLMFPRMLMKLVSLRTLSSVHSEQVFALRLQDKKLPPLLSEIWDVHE
Summary of the method: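 Chemical-induced reporter mRNA measured by RT-PCR with fluorescent labelling and capillary electrophoresis after 24 h dosing of transiently transfected HepG2 cells expressing exogenous NR-Gal4 chimeras; increases scored against DMSO baseline.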

[17] = target: Oxysterols receptor LXR-beta (Homo sapiens) (UniProt P55055); test: ATG_LXRb_TRANS: Attagene TRANS-FACTORIAL HepG2 Assay for human Liver X Receptor beta (LXRb) (AID 2282981; active = hit-call score of the fitted dose curve at least 0.9, where 1 is the maximum); settings: HepG2 Attagene TRANS GAL4-LXRb reporter, mRNA
Chain of Oxysterols receptor LXR-beta (Homo sapiens) (P55055 whole entry, looked up, the tested form may be a part): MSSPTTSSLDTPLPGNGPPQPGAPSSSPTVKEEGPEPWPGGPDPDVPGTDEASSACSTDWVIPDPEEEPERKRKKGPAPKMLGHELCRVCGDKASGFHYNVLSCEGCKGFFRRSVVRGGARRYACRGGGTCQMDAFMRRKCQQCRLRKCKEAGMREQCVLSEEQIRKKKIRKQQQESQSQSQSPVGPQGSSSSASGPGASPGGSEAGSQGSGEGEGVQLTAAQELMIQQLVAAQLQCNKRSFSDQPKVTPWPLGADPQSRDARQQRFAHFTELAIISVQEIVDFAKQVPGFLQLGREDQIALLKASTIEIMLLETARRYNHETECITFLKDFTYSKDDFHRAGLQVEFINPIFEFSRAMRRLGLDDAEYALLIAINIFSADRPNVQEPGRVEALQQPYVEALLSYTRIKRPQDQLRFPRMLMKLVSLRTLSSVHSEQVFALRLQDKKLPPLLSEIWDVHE
Summary of the method: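 After 24 h of chemical treatment, transfected HepG2 cells yield total RNA; reporter cDNA is PCR-amplified, FAM-labelled, HpaI-cut and run on capillary electrophoresis. Signal reflects chimeric LXRb-Gal4 activity on GAL4-UAS reporters.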

[18] = ATG_M_32_TRANS: Attagene TRANS-FACTORIAL HepG2 Assay for M32 Transcription Factor (Internal Marker) (AID 2282984; active = hit-call score of the fitted dose curve at least 0.9, where 1 is the maximum;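 note: transcript level of a background control reporter unit measured by RT-PCR and capillary electrophoresis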); settings: HepG2 Attagene TRANS M32 internal marker reporter
Summary of the method: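 Cell-based TRANS-format assay in HepG2: exogenous chimeric GAL4 reporter units transiently expressed, compounds applied 24 h. Reporter mRNA detected by RT-PCR plus capillary electrophoresis; this readout is an internal background marker.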

[19] = target: Nuclear receptor subfamily 4 group A member 2 (Homo sapiens) (UniProt P43354); test: ATG_NURR1_TRANS: Attagene TRANS-FACTORIAL HepG2 Assay for human Nuclear Receptor Related Protein 1 (NURR1) (AID 2282985; active = hit-call score of the fitted dose curve at least 0.9, where 1 is the maximum); settings: HepG2 Attagene TRANS reporter, mRNA readout
Chain of Nuclear receptor subfamily 4 group A member 2 (Homo sapiens) (P43354 whole entry, looked up, the tested form may be a part): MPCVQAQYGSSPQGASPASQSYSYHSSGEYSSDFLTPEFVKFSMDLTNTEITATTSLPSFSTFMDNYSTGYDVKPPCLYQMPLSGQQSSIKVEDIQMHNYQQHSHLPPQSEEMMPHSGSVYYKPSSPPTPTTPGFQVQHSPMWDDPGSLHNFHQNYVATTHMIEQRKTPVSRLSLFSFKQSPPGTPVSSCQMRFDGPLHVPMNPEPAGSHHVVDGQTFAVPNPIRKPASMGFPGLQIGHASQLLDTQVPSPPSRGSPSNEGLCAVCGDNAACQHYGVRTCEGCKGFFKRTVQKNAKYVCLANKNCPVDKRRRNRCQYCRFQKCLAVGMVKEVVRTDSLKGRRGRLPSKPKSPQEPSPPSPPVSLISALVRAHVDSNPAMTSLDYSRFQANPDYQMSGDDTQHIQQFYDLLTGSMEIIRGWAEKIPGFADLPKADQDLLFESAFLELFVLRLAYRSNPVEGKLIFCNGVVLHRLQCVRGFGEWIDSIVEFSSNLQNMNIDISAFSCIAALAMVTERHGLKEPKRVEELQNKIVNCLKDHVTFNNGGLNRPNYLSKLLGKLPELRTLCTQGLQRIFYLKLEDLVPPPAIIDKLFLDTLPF
Summary of the method: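 Measures transcriptional activation by an exogenous NR-Gal4 chimera in transfected HepG2 liver cells. After 24 h, reporter RNA is reverse-transcribed, amplified and resolved by capillary electrophoresis; DMSO defines baseline.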

[20] = ATG_NRF2_ARE_CIS: Attagene CIS-FACTORIAL HepG2 Assay for human Nuclear Factor Erythroid 2 Related Factor 2 (NFR2) response to Antioxidant Response Elements (ARE) (AID 2282992); settings: HepG2 Attagene ARE/NRF2 reporter, transcription factor activity; actives raise or lower the signal;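 note: reporter mRNA level measured by RT-PCR and capillary electrophoresis fluorescence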
Summary of the method: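 Endogenous transcription factor activity in human liver HepG2 cells is tracked via a cis-element-driven reporter within a multiplexed set. mRNA induction is read by RT-PCR and capillary electrophoresis after 24 h, with DMSO as baseline.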

Measured: AC50

Cc1cccc(C)c1N
not listed: [15] | [16] | [17] | [18] | [19] | [20]
inactive: all other assays above

C[C@]12CCC(=O)C=C1CC[C@@H]1[C@@H]2CC[C@]2(C)C(=O)CC[C@@H]12
not listed: [1] | [9] | [10] | [20]
inactive: all other assays above

Oc1ccc(Cl)cc1Cl
active: [20] 36.3 µM
not listed: [1] | [9] | [10]
inactive: all other assays above

C=CC(N)=O
not listed: [1] | [2] | [10] | [20]
inactive: all other assays above

ClC1=C(Cl)[C@]2(Cl)[C@@H]3[C@H]4C[C@H]([C@@H]5O[C@H]45)[C@@H]3[C@@]1(Cl)C2(Cl)Cl
not listed: [2] | [3] | [4] | [10] | [16] | [17] | [20]
inactive: all other assays above

NS(=O)(=O)C(F)(F)C(F)(F)C(F)(F)C(F)(F)C(F)(F)C(F)(F)C(F)(F)C(F)(F)F
inactive: [1] | [2] | [16] | [17] | [3] | [4] | [18] | [19] | [5] | [6] | [8] | [9] | [11]
active: [7] 44.3 µM and 37.1 µM and 50 µM | [8] 27.6 µM | [9] 60.1 µM and 253 µM | [11] 112 µM | [12] 30.2 µM and 49.5 µM and 52.9 µM | [13] 29.9 µM and 42.3 µM and 44.1 µM | [14] 35.2 µM and 55 µM and 55.3 µM

CN(C)CCO
not listed: [2] | [16] | [20]
inactive: all other assays above
